Columns and labels:
Test in all cases: log2 ratio of Biotin-Ahx-Ub-VS probe labelling (fragment/DMSO); higher = less target engagement (more negative = stronger competition), active = hit call of the paper (q ≤ 0.05, log2 ratio ≤ -1)
Settings in all cases: compound concentration: 200 uM; treatment time: 3 h
USP42 = biological target: T1, USP42 (UniProt Q9H9J4)
T1 sequence (whole entry): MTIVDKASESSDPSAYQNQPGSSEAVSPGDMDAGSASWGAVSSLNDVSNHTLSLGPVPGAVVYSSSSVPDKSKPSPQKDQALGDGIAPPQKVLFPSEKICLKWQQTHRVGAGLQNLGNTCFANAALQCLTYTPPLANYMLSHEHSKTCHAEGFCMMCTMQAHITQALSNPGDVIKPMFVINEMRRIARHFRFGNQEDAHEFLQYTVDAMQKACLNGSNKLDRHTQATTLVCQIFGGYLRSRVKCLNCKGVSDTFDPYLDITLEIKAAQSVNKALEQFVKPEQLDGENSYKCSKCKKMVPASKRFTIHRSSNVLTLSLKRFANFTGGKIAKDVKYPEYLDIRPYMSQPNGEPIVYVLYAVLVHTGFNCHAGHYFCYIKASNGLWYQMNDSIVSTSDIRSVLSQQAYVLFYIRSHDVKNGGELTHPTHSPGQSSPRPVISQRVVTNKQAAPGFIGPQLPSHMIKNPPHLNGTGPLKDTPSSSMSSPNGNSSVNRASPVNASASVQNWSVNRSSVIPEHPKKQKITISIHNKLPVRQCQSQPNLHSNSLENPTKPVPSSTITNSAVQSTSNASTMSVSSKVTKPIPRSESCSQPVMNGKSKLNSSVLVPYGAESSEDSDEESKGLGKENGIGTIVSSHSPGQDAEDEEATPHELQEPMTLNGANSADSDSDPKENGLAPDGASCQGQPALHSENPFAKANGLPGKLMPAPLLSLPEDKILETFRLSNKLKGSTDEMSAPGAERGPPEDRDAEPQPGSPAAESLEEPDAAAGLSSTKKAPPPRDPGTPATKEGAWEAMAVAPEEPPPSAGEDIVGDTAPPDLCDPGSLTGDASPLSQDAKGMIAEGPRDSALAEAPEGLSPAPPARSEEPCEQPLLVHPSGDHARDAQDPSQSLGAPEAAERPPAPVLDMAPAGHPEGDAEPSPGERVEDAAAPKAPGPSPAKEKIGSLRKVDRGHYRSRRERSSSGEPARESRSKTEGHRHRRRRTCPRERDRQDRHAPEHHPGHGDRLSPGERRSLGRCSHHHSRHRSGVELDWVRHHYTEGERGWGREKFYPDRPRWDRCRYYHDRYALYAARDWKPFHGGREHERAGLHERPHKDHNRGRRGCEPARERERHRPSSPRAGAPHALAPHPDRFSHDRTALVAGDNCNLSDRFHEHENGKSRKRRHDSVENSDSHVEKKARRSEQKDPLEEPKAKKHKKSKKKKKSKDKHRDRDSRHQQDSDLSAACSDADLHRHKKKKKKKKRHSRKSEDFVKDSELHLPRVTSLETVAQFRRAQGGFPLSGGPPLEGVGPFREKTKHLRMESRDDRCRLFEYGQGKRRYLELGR
Procedure, shortened: (§1)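 In triplicate, 495 µg of HEK293T lysate per sample was incubated with fragment at 200 µM or vehicle for 3 h. Biotin-Ahx-Ub-VS was then added to 0.5 µM final for 1 h, and labelled DUBs were captured with NeutrAvidin, digested with LysC and trypsin, and measured by diaPASEF LC-MS/MS. Data are average log2 fragment/vehicle ratios by unpaired t-test from global-median-normalised Spectronaut label-free quantities, restricted to proteins with ≥2 unique peptides.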

USP46 = USP46 (UniProt P62068)
Chain of USP46 (P62068 whole entry): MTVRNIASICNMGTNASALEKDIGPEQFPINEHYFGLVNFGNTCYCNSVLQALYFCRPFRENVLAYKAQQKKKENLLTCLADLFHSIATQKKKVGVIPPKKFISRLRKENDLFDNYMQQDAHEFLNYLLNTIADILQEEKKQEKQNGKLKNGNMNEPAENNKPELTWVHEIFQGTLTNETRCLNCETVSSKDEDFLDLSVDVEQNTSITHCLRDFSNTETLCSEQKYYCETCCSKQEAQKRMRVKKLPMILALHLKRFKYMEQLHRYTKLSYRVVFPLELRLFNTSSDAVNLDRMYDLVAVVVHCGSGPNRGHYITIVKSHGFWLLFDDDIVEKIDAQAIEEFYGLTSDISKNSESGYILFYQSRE
Procedure, shortened: as §1

USP47 = biological target: T2, USP47 (UniProt Q96K76)
T2 sequence (whole entry): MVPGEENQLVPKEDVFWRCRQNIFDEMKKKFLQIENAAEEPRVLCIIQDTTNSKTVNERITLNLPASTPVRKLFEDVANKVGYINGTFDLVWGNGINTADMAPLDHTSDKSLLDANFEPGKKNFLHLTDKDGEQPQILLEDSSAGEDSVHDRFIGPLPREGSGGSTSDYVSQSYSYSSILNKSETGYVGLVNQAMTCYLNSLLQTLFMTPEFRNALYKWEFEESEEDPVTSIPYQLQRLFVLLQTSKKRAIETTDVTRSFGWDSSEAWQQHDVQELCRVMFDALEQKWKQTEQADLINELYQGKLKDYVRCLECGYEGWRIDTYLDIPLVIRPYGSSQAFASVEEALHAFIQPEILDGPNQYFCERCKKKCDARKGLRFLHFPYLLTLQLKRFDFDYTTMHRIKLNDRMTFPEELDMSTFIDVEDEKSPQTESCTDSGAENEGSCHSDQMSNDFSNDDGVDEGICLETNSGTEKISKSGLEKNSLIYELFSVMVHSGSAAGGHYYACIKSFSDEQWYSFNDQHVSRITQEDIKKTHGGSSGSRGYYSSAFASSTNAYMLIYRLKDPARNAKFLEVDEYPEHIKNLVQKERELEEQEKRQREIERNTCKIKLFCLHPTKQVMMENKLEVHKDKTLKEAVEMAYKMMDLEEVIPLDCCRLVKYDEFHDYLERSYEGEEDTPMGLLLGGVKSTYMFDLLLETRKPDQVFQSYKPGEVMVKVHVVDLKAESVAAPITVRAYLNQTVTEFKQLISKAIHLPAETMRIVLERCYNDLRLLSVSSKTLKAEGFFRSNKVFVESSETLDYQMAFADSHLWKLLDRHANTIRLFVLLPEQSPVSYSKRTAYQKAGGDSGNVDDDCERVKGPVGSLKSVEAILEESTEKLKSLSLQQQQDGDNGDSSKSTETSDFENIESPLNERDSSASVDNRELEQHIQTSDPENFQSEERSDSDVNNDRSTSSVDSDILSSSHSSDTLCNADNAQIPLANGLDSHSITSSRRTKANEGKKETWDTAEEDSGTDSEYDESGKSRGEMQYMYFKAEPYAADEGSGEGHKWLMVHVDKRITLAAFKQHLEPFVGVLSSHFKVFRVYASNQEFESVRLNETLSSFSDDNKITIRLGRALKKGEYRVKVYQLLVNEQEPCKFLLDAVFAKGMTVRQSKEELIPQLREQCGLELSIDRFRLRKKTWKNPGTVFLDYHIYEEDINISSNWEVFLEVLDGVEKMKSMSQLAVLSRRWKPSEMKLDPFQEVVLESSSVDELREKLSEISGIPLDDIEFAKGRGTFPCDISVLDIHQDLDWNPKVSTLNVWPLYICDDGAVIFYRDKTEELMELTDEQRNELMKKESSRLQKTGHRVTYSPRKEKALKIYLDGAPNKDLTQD
Procedure, shortened: as §1

USP48 = biological target: T3, USP48 (UniProt Q86UV5)
T3 sequence (whole entry): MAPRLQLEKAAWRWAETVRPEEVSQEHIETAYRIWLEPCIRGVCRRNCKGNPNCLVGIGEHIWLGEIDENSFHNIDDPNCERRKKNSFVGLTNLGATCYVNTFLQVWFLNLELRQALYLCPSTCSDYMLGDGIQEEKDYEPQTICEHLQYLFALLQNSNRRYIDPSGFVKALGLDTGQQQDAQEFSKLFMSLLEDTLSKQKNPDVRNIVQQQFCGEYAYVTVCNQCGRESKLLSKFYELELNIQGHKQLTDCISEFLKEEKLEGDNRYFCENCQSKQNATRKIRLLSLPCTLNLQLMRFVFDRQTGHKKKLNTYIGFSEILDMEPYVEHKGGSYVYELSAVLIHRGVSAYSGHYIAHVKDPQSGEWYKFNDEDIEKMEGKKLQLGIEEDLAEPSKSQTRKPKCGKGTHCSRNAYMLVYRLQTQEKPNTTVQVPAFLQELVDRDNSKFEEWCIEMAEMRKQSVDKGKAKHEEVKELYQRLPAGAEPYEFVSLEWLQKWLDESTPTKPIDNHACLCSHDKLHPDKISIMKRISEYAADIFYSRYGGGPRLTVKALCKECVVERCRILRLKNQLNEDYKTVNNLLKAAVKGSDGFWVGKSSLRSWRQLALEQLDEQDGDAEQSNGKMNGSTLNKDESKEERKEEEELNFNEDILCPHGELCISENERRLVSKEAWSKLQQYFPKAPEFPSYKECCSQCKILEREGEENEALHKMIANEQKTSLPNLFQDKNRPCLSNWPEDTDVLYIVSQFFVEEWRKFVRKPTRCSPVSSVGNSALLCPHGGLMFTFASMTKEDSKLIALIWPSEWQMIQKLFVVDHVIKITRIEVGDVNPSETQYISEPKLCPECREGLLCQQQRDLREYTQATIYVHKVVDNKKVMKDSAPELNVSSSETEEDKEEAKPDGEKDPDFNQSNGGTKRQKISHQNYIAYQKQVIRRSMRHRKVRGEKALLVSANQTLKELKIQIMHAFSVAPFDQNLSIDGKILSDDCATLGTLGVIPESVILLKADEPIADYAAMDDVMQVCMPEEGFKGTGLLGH
Procedure, shortened: as §1

USP5 = biological target: T4, USP5 (UniProt P45974)
T4 sequence (whole entry): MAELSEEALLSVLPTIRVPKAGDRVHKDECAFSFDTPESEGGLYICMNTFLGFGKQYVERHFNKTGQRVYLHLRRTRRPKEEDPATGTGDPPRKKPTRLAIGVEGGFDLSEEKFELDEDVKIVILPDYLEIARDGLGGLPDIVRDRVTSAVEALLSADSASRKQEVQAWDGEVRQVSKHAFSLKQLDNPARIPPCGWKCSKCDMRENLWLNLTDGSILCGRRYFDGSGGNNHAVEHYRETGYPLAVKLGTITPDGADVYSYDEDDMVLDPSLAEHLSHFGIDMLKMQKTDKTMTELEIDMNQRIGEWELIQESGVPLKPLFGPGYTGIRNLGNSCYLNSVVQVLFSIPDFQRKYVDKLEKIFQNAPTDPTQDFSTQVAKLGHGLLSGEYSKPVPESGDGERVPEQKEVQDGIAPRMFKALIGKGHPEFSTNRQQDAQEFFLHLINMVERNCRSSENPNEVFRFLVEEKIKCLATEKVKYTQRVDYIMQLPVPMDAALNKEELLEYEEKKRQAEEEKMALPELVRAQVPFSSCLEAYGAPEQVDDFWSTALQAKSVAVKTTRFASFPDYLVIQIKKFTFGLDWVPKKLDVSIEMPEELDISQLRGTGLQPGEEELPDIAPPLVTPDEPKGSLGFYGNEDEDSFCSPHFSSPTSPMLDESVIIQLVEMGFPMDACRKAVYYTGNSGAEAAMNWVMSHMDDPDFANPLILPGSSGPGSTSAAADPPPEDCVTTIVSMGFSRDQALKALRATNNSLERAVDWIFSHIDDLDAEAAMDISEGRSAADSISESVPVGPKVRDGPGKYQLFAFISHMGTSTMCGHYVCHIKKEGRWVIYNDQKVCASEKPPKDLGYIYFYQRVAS
Procedure, shortened: as §1

USP54 = USP54 (UniProt Q70EL1)
Chain of USP54 (Q70EL1 whole entry): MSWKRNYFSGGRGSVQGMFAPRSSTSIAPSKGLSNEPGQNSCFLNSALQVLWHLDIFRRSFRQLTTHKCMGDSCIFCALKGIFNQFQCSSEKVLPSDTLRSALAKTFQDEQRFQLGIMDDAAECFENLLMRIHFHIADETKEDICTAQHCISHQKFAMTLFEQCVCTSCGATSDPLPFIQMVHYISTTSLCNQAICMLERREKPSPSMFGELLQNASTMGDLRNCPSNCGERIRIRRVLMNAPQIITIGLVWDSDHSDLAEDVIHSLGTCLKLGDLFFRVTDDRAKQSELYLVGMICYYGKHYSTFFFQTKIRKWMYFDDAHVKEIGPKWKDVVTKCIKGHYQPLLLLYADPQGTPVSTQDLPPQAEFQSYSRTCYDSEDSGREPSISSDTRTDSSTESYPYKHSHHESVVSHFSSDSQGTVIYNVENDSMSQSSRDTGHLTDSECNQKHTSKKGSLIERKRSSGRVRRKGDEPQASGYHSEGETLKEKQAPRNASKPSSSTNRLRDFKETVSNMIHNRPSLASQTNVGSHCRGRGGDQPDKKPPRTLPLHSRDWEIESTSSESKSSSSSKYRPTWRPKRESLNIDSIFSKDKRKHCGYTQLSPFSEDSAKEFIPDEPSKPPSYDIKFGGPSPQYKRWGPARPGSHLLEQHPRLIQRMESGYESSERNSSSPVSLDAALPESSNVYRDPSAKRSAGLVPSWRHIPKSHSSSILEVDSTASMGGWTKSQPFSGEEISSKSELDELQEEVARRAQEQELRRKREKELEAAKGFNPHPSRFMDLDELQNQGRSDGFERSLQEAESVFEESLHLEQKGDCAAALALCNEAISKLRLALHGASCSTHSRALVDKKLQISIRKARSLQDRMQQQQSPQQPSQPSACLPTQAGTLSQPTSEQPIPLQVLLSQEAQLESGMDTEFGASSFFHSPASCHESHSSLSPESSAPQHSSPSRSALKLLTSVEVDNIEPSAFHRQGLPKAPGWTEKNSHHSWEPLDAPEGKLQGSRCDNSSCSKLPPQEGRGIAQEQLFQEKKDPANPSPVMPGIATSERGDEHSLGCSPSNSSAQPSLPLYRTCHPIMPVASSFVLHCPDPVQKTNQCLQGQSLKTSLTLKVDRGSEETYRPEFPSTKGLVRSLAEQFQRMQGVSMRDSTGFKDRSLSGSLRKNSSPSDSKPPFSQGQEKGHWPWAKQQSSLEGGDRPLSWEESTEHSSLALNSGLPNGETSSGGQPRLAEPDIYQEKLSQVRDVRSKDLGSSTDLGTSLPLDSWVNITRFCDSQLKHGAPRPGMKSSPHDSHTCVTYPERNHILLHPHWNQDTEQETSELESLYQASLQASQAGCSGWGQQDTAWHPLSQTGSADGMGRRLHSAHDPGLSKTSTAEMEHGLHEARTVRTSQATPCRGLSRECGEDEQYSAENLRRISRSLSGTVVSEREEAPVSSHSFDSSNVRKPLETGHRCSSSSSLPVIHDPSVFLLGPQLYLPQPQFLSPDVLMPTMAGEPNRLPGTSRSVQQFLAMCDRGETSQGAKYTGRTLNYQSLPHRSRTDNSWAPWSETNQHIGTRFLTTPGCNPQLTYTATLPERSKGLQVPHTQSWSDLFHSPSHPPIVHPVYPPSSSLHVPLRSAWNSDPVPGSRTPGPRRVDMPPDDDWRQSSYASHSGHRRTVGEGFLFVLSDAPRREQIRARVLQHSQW
Procedure, shortened: as §1

USP7 = USP7 (UniProt Q93009)
Chain of USP7 (Q93009 whole entry, looked up): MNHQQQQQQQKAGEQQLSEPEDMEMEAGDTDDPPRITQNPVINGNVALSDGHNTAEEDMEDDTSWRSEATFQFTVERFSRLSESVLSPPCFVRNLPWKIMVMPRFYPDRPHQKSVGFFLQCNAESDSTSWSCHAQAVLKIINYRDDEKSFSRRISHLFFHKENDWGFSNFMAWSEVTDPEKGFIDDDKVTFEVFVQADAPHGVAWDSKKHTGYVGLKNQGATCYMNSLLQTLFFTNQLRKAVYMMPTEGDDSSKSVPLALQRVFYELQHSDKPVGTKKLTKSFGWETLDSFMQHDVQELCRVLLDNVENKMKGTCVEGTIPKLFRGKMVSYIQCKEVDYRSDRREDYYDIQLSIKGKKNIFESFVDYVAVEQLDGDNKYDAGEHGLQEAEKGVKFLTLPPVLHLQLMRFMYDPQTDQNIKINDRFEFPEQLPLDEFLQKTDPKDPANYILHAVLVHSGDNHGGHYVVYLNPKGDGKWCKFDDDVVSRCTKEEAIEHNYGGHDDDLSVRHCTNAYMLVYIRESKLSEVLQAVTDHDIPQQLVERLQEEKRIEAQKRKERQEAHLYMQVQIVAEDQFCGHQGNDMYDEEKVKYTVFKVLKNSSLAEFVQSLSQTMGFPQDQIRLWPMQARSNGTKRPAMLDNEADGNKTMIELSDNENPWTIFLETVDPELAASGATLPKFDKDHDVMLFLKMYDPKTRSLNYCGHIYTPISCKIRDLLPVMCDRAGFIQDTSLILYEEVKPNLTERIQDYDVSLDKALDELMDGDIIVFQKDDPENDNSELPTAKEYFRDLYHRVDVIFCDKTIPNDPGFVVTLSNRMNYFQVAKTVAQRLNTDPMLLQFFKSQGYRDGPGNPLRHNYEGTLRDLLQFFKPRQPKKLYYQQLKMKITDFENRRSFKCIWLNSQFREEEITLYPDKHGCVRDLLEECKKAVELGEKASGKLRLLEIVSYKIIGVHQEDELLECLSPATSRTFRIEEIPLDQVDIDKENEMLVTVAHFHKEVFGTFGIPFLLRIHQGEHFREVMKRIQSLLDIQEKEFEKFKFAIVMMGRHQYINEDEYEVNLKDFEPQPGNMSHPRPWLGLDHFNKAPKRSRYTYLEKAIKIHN
Procedure, shortened: as §1

USP8 = biological target: T5, USP8 (UniProt P40818)
T5 sequence (whole entry): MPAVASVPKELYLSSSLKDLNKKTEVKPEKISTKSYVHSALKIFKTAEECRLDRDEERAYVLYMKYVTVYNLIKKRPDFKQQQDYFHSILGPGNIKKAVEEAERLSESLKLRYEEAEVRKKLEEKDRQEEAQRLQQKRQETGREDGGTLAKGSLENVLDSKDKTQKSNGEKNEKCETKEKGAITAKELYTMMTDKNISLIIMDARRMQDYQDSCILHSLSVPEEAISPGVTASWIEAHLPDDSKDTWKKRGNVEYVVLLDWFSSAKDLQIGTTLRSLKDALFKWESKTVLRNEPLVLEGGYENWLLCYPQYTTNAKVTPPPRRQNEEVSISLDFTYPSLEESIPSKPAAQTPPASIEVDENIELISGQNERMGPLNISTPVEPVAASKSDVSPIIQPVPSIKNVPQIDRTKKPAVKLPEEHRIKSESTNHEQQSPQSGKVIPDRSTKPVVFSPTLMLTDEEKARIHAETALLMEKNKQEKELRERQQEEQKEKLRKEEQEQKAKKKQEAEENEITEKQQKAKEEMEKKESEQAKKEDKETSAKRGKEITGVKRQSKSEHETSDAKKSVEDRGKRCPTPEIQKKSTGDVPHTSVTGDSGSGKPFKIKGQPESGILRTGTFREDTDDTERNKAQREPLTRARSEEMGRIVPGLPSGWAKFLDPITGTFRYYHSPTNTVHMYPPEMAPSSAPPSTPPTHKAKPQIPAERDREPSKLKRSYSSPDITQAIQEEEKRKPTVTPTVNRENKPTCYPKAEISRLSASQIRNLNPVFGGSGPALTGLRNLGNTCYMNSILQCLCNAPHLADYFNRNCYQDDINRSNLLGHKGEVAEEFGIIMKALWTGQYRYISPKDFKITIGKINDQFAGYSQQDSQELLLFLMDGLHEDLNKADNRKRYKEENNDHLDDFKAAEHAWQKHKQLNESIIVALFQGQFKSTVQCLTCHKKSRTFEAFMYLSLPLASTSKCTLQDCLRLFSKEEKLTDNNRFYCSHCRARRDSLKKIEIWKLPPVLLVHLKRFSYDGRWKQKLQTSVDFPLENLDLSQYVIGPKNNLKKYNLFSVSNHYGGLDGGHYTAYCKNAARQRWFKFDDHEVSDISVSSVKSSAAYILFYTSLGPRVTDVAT
Procedure, shortened: as §1

Measured: log2 ratio of Biotin-Ahx-Ub-VS probe labelling

CC1CCc2onc(CNC(=O)CCl)c2C1 (stereo not drawn)
inactive: USP42 0.0513 | USP46 0.0919 | USP47 -0.0836 | USP48 0.185 | USP5 0.386 | USP54 0.0792 | USP7 -0.00387 | USP8 -0.212

Reference: the supplement of paper PMC11732987, “Enantioselective OTUD7B fragment discovery through chemoproteomics screening and high-throughput optimisation” (Communications Chemistry, 2025)
